Results taken from PubChem BioAssay AID737 (Emory University Molecular Libraries Screening Center, 2007).
Results with a measured potency or affinity are listed apart. Values without a mark were called inactive. The source made the active and inactive calls.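 The calls were made as follows: active = fitted EC50 under 30 µM, or percent of control over 300% when no usable fit; inactive = the rest.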

Biological target: Estrogen receptor (Homo sapiens) (UniProt P03372)
Assay: potentiators of ERα–SRC-1 coactivator binding, dose response, biochemical, TR-FRET, ERα LBD (AID 737)
Settings: TR-FRET ER-alpha LBD / SRC-Cy5 coactivator recruitment; at 12.5 µM; active compounds read high

Estrogen receptor (Homo sapiens), sequence (P03372 whole entry, looked up, the tested form may be a part): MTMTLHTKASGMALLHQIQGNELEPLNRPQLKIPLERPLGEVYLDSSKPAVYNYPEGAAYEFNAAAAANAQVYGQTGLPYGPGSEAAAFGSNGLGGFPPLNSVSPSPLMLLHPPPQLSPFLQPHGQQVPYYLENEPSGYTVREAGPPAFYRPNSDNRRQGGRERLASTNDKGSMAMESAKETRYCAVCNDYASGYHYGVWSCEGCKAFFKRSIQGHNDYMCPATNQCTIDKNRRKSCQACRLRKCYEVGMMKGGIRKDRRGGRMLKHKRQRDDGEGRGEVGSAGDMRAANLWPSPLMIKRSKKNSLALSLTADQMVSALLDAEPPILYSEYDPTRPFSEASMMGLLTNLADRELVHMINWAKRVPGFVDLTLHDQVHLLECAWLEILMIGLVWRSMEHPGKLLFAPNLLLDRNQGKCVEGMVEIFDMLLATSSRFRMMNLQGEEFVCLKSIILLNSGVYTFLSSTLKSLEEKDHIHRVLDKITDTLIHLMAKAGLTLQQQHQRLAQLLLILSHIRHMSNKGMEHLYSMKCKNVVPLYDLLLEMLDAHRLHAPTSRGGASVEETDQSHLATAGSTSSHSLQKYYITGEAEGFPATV

Row | SMILES | percent of control
1 | CCOC(=O)Cn1c(-c2nonc2NC(=O)c2ccccc2F)nc2ccccc21 | 218%
2 | COc1ccc(OC)c(C(=O)CSc2nnc(-c3ccc(OC)c(OC)c3)o2)c1 | 662% (active)
3 | O=C(c1cc2ccccc2oc1=O)N(Cc1ccco1)Cc1cccs1 | 110%
4 | Cc1ccc(S(=O)(=O)c2nc(S(C)(=O)=O)sc2NCC2CCCO2)cc1 (stereo not drawn) | 136%
5 | COc1ccc(-c2c(C#N)c(C)nc3c2C(=O)c2ccccc2-3)cc1 | 239%
6 | Cc1ccc(C)n1-c1cccc(C(=O)O)c1 | 26.6%
7 | O=C(COC(=O)C(O)c1ccccc1)c1ccc2c(c1)OCCO2 (stereo not drawn) | 108%
8 | O=C(Cc1ccc(Cl)cc1)Nc1ccc2oc(-c3ccncc3)nc2c1 | 207%
9 | CCOC(=O)c1c(NC(=O)CSc2nnc(-c3ccccc3)o2)sc(C(C)=O)c1C | 305% (active)
10 | CCOC(=O)N1c2ccccc2C=CC1OCC (stereo not drawn) | 152%
11 | Cc1ccc(NC(=O)CSc2nnc(Cn3c(=O)sc4ccccc43)n2C)cc1Cl | 165%
12 | CCOC(=O)c1sc(NC(=O)c2ccc3ncsc3c2)nc1C | 349% (active)
13 | O=C(Nc1ccc(-c2noc(-c3cccs3)n2)cc1)c1cccnc1 | 208%
